From PubChem BioAssay AID651871 (Sanford-Burnham Center for Chemical Genomics, 2012)
Values joined by “and” are separate entries in the source; they are usually repeats but may differ in a detail not shown here. Equal values may be shown once.

These compounds were tested on HL-1 (assay: protection of cardiomyocytes from stress damage, SAR follow-up, cell-based, panel, H9c2 and HL-1, ATP luminescence, set 2 (AID 651871;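 also: cells exposed to stressor for 2 h before ATP readout; reference of the scale not given here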)). Conditions: H9c2/HL-1 cardiomyocytes, H2O2 oxidative stress; with H2O2, run 4, at 79 µM (top of the series).
With `COc1cc(-c2cc(C(=O)Nc3cccc(C(=O)NCc4ccccc4)c3)c3ccccc3n2)cc(OC)c1OC` the activity (protection/inhibition) was 17.9%. In the case of `COc1ccc2c(c1OC)C(=O)N1c3ccccc3C(=O)N(Cc3cccc(Cl)c3Cl)C21` (centres undefined), the activity (protection/inhibition) is reported as 8.81% and -13.3% and 3.82%. For `COc1ccc2nc(-c3cc(OC)c(OC)c(OC)c3)cc(C(=O)NCC(=O)Nc3ccc(C(C)=O)cc3)c2c1`, the activity (protection/inhibition) was 37.2% and 50%. In the case of `CCOC(=O)c1cccc(NC(=O)CNC(=O)c2cc(-c3cc(OC)c(OC)c(OC)c3)nc3ccccc23)c1`, the activity (protection/inhibition) is reported as 25.9%.
